High-throughput results (PubChem BioAssay)
This is one part of a sample in which hits are shown more often than they occur.
TTR transcr act = TTR transcription activation, primary screen. SH-SY5Y TTR promoter Gaussia luciferase, luminescence; 100% = recombinant luciferase protein wells. 92,000 compounds, 1.3% hits. activation, % at 16.7 µM. AID 1117267;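 active = activation above the mean of all tested compounds plus 3 SD, cut at about 9.5% in these data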;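 note: cells exposed to compounds for one day before reading; 0% = median of all test compound wells on the plate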
TTR inh HuH7 = decreases TTR transcription in HuH7 cells in activator counter-screen; shares compounds with TTR transcr act; HuH7 TTR promoter-Gaussia luciferase reporter, luminescence; inhibition, % at 16.7 µM; 1,100 compounds, 4% hits; AID 1117279;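 active = average inhibition above the solvent-only control wells' mean plus 3 SD, cut at about 15% in these data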;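 note: 0% = cells with DMSO only and 100% = cells with inhibitor control FD; inhibitors lower well luminescence so higher value means more inhibition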
TTR act confirm = human TTR transcription activation, confirmation | shares compounds with TTR transcr act | SHSY5Y TTR promoter Gaussia luciferase, luminescence; 100% = purified Lucia enzyme wells, no cells | activation, % at 16.7 µM | 1,100 tested, under 10 active;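 active = mean activation above a set limit taken from the earlier primary screen, cut at about 11% in these data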;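 note: 0% = DMSO-treated cells and 100% = recombinant Lucia luciferase without cells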
An asterisk follows results filed as active.

For O=C(COc1ccccc1)N=C1SC2CS(=O)(=O)CC2N1c1ccccc1 (stereo not given) the results were TTR transcr act -0.6.
For Cc1ccc(CS(=O)(=O)c2nsc(C)c2C#N)cc1 the results were TTR transcr act 19.2*, TTR inh HuH7 -2.9 and TTR act confirm -0.2.
`COc1cccc(-c2csc(NC(=O)Nc3ccccc3)n2)c1` gave TTR transcr act -4.6.
For COCCCNC(=O)C[C@H]1C(=O)N(Cc2ccc(OC)cc2)C2=CCCCC[C@@]21C(=O)OC the results were TTR transcr act 7.4.
Screening Cc1ccc(N/C=C2\CCCCC2=O)c(C)c1 returned TTR transcr act 1.8.
Screening O=C(Cc1cccc(C(F)(F)F)c1)NCc1ccc(Cl)cc1 returned TTR transcr act 0.6.
Screening O=C1CCC(=O)N1c1ccccc1 returned TTR transcr act 0.6.
For O=C(Nc1cccc(F)c1)c1cc(S(=O)(=O)N2CCC(C(=O)O)CC2)ccc1F the results were TTR transcr act -1.0.
For COc1ccccc1NS(=O)(=O)c1cc(NC(=O)CCNC(C)=O)ccc1C the results were TTR transcr act -0.6.
Screening O=C(NC(=S)Nc1ccccc1Cl)c1csnn1 returned TTR transcr act 13.2*, TTR inh HuH7 -12.0 and TTR act confirm 0.1.
O=C(N/N=C/c1cccnc1)c1ccc2c(c1)OCCO2 was read as TTR transcr act 17.6*, TTR inh HuH7 2.4 and TTR act confirm 0.5.
`O=C(CSc1nnc(CNC(=O)c2c(F)cccc2F)o1)Nc1ccc2c(c1)OCCO2` gave TTR transcr act 11.0*, TTR inh HuH7 -1.7 and TTR act confirm 4.5.
`CC(c1cccnc1)N(C(=O)Nc1ccccc1)C1CCCCC1` (stereo not given) gave TTR transcr act 1.3.
`Cc1cc2ccc3ccccc3c2cc1CN(C)C` gave TTR transcr act 5.7.
Screening CCc1nnc(NC(=O)c2cccc(S(=O)(=O)N3CCN(C(C)=O)CC3)c2)s1 returned TTR transcr act -1.4.
`CCOC(=O)c1ccc(NC(=O)CSc2nc(SC)ns2)cc1` gave TTR transcr act -3.4.
Screening c1ccc(-c2ccc(-c3ccccn3)s2)nc1 returned TTR transcr act -1.3.
CC(C)C[C@H]1CN=C(Nc2ccccc2)N1CC(C)C was read as TTR transcr act -1.1.
Cn1c(NC(=O)c2ccc(Cl)s2)cc(=O)n(C)c1=O was read as TTR transcr act -0.8.
For O=C1CN(c2nc(-c3cccnc3)nc3scc(-c4ccccc4)c23)CCN1 the results were TTR transcr act 13.4*, TTR inh HuH7 -5.3 and TTR act confirm -0.8.
Screening COc1ccc(Oc2c(Cl)cnn(-c3cc(C)cc(C)c3)c2=O)cc1 returned TTR transcr act 2.0.
For CCCCN1C(=O)C(CC(=O)NC2CCCC2)CC(C(=O)N(C(C)C)C(C)C)=C1C (stereo not given) the results were TTR transcr act -1.2.
Screening C=C1C(=O)[C@]23C[C@H]1CC[C@H]2[C@]1(C)CCC[C@@](C)(C(=O)OC)[C@H]1C[C@@H]3O returned TTR transcr act -6.3.
`Cc1cc(NC(=O)C2CCCCC2)ncc1NC(=O)c1ccccn1` gave TTR transcr act 14.5*, TTR inh HuH7 1.0 and TTR act confirm -0.7.
Cc1cc(C(=O)COC(=O)Cc2n[nH]c(=O)c3ccccc23)c(C)n1-c1ccc2c(c1)OCCO2 was read as TTR transcr act -3.2.
`CCOc1ccc(NC(=O)C(NC(=O)C2CCC(C)CC2)C(C)C)cc1` (stereo not given) gave TTR transcr act 0.7.
Cc1cccc(OCCCC(=O)Nc2ccc(N(C)C)cc2)c1 was read as TTR transcr act 4.4.
Screening CCCCN(CCCC)Cc1cc(=O)oc2ccc3ccccc3c12 returned TTR transcr act 1.4.
Screening Cn1cccc1/C=N/NC(=O)Cc1ccccc1 returned TTR transcr act 0.8.
O=C1C2C(CC3c4ccccc4CCN32)CN1c1ccccc1 (stereo not given) was read as TTR transcr act 1.1.
Screening COCC(=O)N(c1ccc(C(C)(C)C)cc1)C(C(=O)NC(C)(C)C)c1cccnc1 (stereo not given) returned TTR transcr act 2.3.
`O=C(NC(=O)c1ccccc1F)OCc1ccc(Cl)cc1Cl` gave TTR transcr act 19.8*, TTR inh HuH7 -14.2 and TTR act confirm 0.6.
